Among all 5,500 compounds or so, about 2,000 (36%) were called active. Inconclusive results (about 18%) are left out. No stated cut-off is given here; in the data, active means normalized growth mostly below about 0.91 (no sharp cut-off); inconclusive means no clear call, values can overlap the other calls; inactive means mostly above about 0.92. This is one part of the list.
Test: chemical genetic growth profiling, strain panel (AID 1159580);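 further: tested at 20 µM; growth read once vehicle control cultures reached saturation at 30 °C; 1 = growth at the plate median or of vehicle wells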
Details: growth OD

Measured: normalized growth

NC(N)=NOCC[C@H](N)C(=O)O
inactive: S. cerevisiae deletion strains, locus YJR043C, strain POL32, stronger effect = lower value 1 | S. cerevisiae deletion strains, locus YJR075W, strain HOC1, stronger effect = lower value 0.983 | S. cerevisiae deletion strains, locus YKL009W, strain mrt4, stronger effect = lower value 0.971 | S. cerevisiae deletion strains, locus YKL068W, stronger effect = lower value 0.978 | S. cerevisiae deletion strains, locus YKL085W, strain MDH1 (second series), stronger effect = lower value 0.969 | S. cerevisiae deletion strains, locus YKL085W, strain MDH1, stronger effect = lower value 0.969 | S. cerevisiae deletion strains, locus YKL160W, strain elf1, stronger effect = lower value 1.01 | S. cerevisiae deletion strains, locus YKL190W, strain CNB1, stronger effect = lower value 0.995 | S. cerevisiae deletion strains, locus YKR001C, strain vps1, stronger effect = lower value 1 | S. cerevisiae deletion strains, locus YKR026C, strain gcn3, stronger effect = lower value 1.01 | S. cerevisiae deletion strains, locus YKR091W, strain srl3, stronger effect = lower value 1.01 | S. cerevisiae deletion strains, locus YLL001W, strain dnm1, stronger effect = lower value 1.01 | S. cerevisiae deletion strains, locus YLL026W, stronger effect = lower value 1.01 | S. cerevisiae deletion strains, locus YLL041C, strain sdh2, stronger effect = lower value 1.01 | S. cerevisiae deletion strains, locus YLR027C, strain aat2, stronger effect = lower value 1.01 | S. cerevisiae deletion strains, locus YLR039C, strain RIC1, stronger effect = lower value 0.933 | S. cerevisiae deletion strains, locus YLR058C, strain SHM2, stronger effect = lower value 0.984 | S. cerevisiae deletion strains, locus YLR102C, strain apc9, stronger effect = lower value 0.988 | S. cerevisiae deletion strains, locus YLR221C, strain rsa3, stronger effect = lower value 1.02 | S. cerevisiae deletion strains, locus YLR258W, strain gsy2, stronger effect = lower value 1.01 | S. cerevisiae deletion strains, locus YLR262C, strain YPT6 (second series), stronger effect = lower value 1.02 | S. cerevisiae deletion strains, locus YLR262C, strain YPT6, stronger effect = lower value 0.954 | S. cerevisiae deletion strains, locus YLR268W, strain sec22, stronger effect = lower value 1.03 | S. cerevisiae deletion strains, locus YLR320W, strain mms22, stronger effect = lower value 1.02 | S. cerevisiae deletion strains, locus YLR330W, strain CHS5, stronger effect = lower value 0.977 | S. cerevisiae deletion strains, locus YLR342W, strain FKS1 (second series), stronger effect = lower value 1.01 | S. cerevisiae deletion strains, locus YLR342W, strain FKS1, stronger effect = lower value 0.992 | S. cerevisiae deletion strains, locus YLR357W, strain rsc2, stronger effect = lower value 1.03 | S. cerevisiae deletion strains, locus YLR370C, strain arc18, stronger effect = lower value 1.02 | S. cerevisiae deletion strains, locus YLR371W, strain rom2, stronger effect = lower value 0.964 | S. cerevisiae deletion strains, locus YLR384C, strain iki3, stronger effect = lower value 1.01 | S. cerevisiae deletion strains, locus YLR418C, strain cdc73, stronger effect = lower value 1.02 | S. cerevisiae deletion strains, locus YML016C, strain PPZ1, stronger effect = lower value 0.992 | S. cerevisiae deletion strains, locus YML032C, strain rad52, stronger effect = lower value 0.976 | S. cerevisiae deletion strains, locus YML120C, strain ndi1, stronger effect = lower value 1.02 | S. cerevisiae deletion strains, locus YML124C, strain tub3, stronger effect = lower value 0.996 | S. cerevisiae deletion strains, locus YMR058W, strain fet3, stronger effect = lower value 1 | S. cerevisiae deletion strains, locus YMR078C, strain ctf18, stronger effect = lower value 0.998 | S. cerevisiae deletion strains, locus YMR125W, strain sto1, stronger effect = lower value 1 | S. cerevisiae deletion strains, locus YMR129W, stronger effect = lower value 1.02 | S. cerevisiae deletion strains, locus YMR205C, strain PFK2, stronger effect = lower value 1.01 | S. cerevisiae deletion strains, locus YMR223W, strain ubp8, stronger effect = lower value 0.976 | S. cerevisiae deletion strains, locus YMR231W, strain pep5, stronger effect = lower value 1.02 | S. cerevisiae deletion strains, locus YMR263W, strain SAP30, stronger effect = lower value 1.01 | S. cerevisiae deletion strains, locus YMR307W, strain GAS1, stronger effect = lower value 1.06 | S. cerevisiae deletion strains, locus YNL067W, strain RPL9B, stronger effect = lower value 1.02 | S. cerevisiae deletion strains, locus YNL071W, strain lat1, stronger effect = lower value 1.01 | S. cerevisiae deletion strains, locus YNL128W, strain TEP1, stronger effect = lower value 0.992 | S. cerevisiae deletion strains, locus YNL153C, strain GIM3, stronger effect = lower value 1.03 | S. cerevisiae deletion strains, locus YNL209W, strain ssb2, stronger effect = lower value 1 | S. cerevisiae deletion strains, locus YNL233W, strain BNI4, stronger effect = lower value 1.03 | S. cerevisiae deletion strains, locus YNL248C, strain rpa49, stronger effect = lower value 1.02 | S. cerevisiae deletion strains, locus YNL250W, strain rad50, stronger effect = lower value 0.961 | S. cerevisiae deletion strains, locus YNL271C, strain bni1, stronger effect = lower value 0.973 | S. cerevisiae deletion strains, locus YNL298W, strain CLA4, stronger effect = lower value 0.989 | S. cerevisiae deletion strains, locus YNL307C, strain MCK1, stronger effect = lower value 1 | S. cerevisiae deletion strains, locus YNL322C, strain KRE1 (second series), stronger effect = lower value 1.01 | S. cerevisiae deletion strains, locus YNL322C, strain KRE1, stronger effect = lower value 0.984 | S. cerevisiae deletion strains, locus YNR049C, strain mso1, stronger effect = lower value 1.01 | S. cerevisiae deletion strains, locus YNR052C, strain pop2, stronger effect = lower value 0.974 | S. cerevisiae deletion strains, locus YOL006C, strain TOP1, stronger effect = lower value 1.07 | S. cerevisiae deletion strains, locus YOL012C, strain htz1 1.13 | S. cerevisiae deletion strains, locus YOL147C, strain pex11, stronger effect = lower value 0.986 | S. cerevisiae deletion strains, locus YOR001W, strain rrp6, stronger effect = lower value 1.03 | S. cerevisiae deletion strains, locus YOR061W, strain CKA2, stronger effect = lower value 0.991 | S. cerevisiae deletion strains, locus YOR069W, strain VPS5, stronger effect = lower value 0.994 | S. cerevisiae deletion strains, locus YOR070C, strain gyp1, stronger effect = lower value 1.02 | S. cerevisiae deletion strains, locus YOR080W, strain dia2, stronger effect = lower value 1.02 | S. cerevisiae deletion strains, locus YOR083W, strain WHI5, stronger effect = lower value 1 | S. cerevisiae deletion strains, locus YOR106W, strain vam3, stronger effect = lower value 1.01 | S. cerevisiae deletion strains, locus YOR136W, strain idh2, stronger effect = lower value 0.988 | S. cerevisiae deletion strains, locus YOR144C, strain elg1, stronger effect = lower value 0.989 | S. cerevisiae deletion strains, locus YOR184W, strain ser1, stronger effect = lower value 0.971 | S. cerevisiae deletion strains, locus YOR265W, strain rbl2, stronger effect = lower value 1.01 | S. cerevisiae deletion strains, locus YOR270C, strain vph1, stronger effect = lower value 1.04 | S. cerevisiae deletion strains, locus YOR290C, strain snf2, stronger effect = lower value 1.02 | S. cerevisiae deletion strains, locus YOR316C, strain cot1, stronger effect = lower value 0.992 | S. cerevisiae deletion strains, locus YPL051W, strain arl3, stronger effect = lower value 1.01 | S. cerevisiae deletion strains, locus YPL055C, strain LGE1, stronger effect = lower value 1.02 | S. cerevisiae deletion strains, locus YPL078C, strain atp4, stronger effect = lower value 1.02 | S. cerevisiae deletion strains, locus YPL106C, strain sse1, stronger effect = lower value 1.03 | S. cerevisiae deletion strains, locus YPL240C, strain hsp82, stronger effect = lower value 1 | S. cerevisiae deletion strains, locus YPL241C, strain CIN2, stronger effect = lower value 0.993 | S. cerevisiae deletion strains, locus YPR119W, strain clb2, stronger effect = lower value 0.996 | S. cerevisiae deletion strains, locus YPR141C, strain kar3, stronger effect = lower value 0.988 | S. cerevisiae deletion strains, locus YPR163C, strain tif3, stronger effect = lower value 0.983 | S. cerevisiae deletion strains, locus YPR167C, strain met16, stronger effect = lower value 0.985 | S. cerevisiae deletion strains, strain wtn01, stronger effect = lower value 0.999 | S. cerevisiae strains, strain wild type, stronger effect = lower value 0.992
